One compound from the supplement of paper PMC11732987, “Enantioselective OTUD7B fragment discovery through chemoproteomics screening and high-throughput optimisation” (Communications Chemistry, 2025) can be followed below.

Unmarked numbers belong to inactive results.

What all share (assay): log2 ratio of Biotin-Ahx-Ub-VS probe labelling (fragment/DMSO); higher = less target engagement (more negative = stronger competition), active = hit call of the paper (q ≤ 0.05, log2 ratio ≤ -1)
What all share (conditions): compound concentration: 200 uM; treatment time: 3 h

The target in one assay is T1, USP19 (UniProt O94966).
T1 sequence (whole entry): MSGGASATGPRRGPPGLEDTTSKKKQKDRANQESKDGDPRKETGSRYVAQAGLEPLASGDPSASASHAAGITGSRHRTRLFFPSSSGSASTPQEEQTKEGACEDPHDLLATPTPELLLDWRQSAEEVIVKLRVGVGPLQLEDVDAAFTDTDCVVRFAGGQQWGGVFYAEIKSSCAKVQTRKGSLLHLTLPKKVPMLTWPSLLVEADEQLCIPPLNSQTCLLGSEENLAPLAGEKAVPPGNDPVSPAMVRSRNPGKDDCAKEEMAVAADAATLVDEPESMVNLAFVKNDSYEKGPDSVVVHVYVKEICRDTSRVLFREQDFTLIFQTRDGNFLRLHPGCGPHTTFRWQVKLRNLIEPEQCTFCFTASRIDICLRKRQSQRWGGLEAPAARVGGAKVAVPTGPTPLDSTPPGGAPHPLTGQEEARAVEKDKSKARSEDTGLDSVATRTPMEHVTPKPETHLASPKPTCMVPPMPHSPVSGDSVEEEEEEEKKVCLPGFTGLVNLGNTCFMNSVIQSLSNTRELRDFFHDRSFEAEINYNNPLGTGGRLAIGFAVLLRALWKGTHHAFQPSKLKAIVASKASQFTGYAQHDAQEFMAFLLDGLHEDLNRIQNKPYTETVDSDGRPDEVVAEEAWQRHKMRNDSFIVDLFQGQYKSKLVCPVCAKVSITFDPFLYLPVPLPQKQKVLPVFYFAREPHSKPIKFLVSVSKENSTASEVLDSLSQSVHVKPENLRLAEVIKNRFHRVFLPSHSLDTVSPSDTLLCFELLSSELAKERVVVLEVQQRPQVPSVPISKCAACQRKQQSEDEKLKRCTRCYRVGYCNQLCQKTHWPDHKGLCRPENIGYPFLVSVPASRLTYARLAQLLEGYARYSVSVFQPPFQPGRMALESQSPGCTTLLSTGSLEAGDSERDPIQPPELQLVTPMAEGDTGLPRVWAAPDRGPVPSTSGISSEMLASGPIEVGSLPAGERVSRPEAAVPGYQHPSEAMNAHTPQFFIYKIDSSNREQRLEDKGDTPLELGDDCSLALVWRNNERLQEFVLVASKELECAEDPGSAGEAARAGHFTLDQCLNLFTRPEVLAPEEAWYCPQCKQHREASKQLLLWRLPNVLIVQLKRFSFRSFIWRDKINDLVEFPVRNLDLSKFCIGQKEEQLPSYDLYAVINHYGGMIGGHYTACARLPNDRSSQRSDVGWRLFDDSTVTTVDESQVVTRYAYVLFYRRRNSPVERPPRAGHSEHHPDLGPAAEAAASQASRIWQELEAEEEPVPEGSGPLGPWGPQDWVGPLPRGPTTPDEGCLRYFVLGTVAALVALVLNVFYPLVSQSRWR
The gist of the method:
(§1)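 Global-median-normalised Spectronaut label-free quantities were compared by unpaired t-test, and values are average log2 ratios of fragment over vehicle. Only proteins with ≥2 unique peptides were used. HEK293T lysate (495 µg per sample) was treated in triplicate with fragment at 200 µM or vehicle for 3 h and then with Biotin-Ahx-Ub-VS at 0.5 µM final for 1 h. Labelled DUBs were then NeutrAvidin-enriched, digested with LysC and trypsin, and run by diaPASEF LC-MS/MS.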

In the next assay the target is T2, USP22 (UniProt Q9UPT9).
T2 sequence (whole entry): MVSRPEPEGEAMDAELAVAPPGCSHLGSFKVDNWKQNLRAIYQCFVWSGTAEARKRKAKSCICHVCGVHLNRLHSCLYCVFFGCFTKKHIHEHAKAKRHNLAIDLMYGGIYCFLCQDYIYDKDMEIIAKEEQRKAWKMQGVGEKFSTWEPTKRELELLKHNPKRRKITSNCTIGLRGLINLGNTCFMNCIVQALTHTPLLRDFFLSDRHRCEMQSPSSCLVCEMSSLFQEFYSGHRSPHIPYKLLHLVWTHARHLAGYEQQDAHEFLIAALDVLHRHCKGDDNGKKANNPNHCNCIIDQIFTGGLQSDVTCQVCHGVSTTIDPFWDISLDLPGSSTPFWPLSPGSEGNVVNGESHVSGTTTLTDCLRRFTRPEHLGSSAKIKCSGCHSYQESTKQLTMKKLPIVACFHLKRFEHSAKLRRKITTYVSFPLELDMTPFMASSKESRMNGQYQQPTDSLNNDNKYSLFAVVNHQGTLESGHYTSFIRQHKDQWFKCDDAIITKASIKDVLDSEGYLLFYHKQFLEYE
In a few lines:
as §1

A further assay deals with USP24 (UniProt Q9UPU5). In a few lines:
as §1

A further assay deals with T3, USP25 (UniProt Q9UHP3).
T3 sequence (whole entry): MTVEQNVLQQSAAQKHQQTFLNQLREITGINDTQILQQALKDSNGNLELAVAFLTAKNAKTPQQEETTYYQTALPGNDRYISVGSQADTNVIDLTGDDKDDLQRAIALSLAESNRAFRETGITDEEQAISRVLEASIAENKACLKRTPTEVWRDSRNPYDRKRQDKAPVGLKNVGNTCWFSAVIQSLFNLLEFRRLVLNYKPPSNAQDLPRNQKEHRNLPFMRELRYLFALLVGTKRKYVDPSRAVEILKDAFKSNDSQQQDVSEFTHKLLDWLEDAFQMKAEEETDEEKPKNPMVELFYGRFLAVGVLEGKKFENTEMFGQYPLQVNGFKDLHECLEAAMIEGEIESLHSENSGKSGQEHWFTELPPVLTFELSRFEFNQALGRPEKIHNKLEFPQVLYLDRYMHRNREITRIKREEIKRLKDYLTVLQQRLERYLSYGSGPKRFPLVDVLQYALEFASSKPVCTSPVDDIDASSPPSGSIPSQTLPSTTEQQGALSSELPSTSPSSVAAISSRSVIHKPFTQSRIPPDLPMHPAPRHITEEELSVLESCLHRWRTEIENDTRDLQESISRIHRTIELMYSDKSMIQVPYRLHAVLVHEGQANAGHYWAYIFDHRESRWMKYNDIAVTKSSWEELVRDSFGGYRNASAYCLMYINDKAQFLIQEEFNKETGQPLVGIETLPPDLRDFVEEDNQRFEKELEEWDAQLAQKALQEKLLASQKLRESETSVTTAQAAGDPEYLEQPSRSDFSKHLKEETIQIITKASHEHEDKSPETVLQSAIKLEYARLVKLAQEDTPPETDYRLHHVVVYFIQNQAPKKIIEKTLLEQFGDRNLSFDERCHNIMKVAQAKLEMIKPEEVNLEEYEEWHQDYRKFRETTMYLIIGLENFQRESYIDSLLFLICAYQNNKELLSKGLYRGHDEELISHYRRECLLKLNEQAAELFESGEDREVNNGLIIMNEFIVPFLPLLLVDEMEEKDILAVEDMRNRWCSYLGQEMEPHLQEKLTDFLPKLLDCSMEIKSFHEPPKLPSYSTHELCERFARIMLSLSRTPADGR
In a few lines:
as §1

The target of another assay is T4, USP28 (UniProt Q96RU2).
T4 sequence (whole entry): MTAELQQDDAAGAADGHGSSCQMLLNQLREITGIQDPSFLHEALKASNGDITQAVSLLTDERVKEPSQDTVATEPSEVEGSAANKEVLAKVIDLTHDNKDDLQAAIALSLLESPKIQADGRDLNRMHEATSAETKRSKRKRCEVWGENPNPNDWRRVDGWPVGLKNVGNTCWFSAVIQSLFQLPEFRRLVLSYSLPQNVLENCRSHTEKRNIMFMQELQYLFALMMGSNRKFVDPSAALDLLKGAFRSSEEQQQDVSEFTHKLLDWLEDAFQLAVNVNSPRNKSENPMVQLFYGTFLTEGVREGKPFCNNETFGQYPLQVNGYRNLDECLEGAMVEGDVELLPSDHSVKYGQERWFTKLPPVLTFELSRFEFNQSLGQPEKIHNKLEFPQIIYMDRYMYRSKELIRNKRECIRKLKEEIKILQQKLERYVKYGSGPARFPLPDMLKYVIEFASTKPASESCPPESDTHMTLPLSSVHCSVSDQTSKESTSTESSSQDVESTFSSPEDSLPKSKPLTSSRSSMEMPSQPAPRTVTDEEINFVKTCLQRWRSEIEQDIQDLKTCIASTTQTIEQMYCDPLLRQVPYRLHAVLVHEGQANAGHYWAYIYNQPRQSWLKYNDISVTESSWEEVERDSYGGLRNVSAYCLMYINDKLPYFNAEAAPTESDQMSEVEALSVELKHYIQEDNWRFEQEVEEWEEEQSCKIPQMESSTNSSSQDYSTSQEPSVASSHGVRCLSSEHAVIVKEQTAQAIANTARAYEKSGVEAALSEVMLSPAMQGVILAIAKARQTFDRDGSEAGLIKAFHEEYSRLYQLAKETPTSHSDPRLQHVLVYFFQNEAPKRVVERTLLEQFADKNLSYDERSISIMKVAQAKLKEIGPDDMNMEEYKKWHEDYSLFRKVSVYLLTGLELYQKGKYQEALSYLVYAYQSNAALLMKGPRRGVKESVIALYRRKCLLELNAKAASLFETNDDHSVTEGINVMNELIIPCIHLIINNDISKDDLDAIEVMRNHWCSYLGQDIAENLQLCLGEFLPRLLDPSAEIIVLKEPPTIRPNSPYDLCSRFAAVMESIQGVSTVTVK
In a few lines:
as §1

USP24, sequence (Q9UPU5 whole entry): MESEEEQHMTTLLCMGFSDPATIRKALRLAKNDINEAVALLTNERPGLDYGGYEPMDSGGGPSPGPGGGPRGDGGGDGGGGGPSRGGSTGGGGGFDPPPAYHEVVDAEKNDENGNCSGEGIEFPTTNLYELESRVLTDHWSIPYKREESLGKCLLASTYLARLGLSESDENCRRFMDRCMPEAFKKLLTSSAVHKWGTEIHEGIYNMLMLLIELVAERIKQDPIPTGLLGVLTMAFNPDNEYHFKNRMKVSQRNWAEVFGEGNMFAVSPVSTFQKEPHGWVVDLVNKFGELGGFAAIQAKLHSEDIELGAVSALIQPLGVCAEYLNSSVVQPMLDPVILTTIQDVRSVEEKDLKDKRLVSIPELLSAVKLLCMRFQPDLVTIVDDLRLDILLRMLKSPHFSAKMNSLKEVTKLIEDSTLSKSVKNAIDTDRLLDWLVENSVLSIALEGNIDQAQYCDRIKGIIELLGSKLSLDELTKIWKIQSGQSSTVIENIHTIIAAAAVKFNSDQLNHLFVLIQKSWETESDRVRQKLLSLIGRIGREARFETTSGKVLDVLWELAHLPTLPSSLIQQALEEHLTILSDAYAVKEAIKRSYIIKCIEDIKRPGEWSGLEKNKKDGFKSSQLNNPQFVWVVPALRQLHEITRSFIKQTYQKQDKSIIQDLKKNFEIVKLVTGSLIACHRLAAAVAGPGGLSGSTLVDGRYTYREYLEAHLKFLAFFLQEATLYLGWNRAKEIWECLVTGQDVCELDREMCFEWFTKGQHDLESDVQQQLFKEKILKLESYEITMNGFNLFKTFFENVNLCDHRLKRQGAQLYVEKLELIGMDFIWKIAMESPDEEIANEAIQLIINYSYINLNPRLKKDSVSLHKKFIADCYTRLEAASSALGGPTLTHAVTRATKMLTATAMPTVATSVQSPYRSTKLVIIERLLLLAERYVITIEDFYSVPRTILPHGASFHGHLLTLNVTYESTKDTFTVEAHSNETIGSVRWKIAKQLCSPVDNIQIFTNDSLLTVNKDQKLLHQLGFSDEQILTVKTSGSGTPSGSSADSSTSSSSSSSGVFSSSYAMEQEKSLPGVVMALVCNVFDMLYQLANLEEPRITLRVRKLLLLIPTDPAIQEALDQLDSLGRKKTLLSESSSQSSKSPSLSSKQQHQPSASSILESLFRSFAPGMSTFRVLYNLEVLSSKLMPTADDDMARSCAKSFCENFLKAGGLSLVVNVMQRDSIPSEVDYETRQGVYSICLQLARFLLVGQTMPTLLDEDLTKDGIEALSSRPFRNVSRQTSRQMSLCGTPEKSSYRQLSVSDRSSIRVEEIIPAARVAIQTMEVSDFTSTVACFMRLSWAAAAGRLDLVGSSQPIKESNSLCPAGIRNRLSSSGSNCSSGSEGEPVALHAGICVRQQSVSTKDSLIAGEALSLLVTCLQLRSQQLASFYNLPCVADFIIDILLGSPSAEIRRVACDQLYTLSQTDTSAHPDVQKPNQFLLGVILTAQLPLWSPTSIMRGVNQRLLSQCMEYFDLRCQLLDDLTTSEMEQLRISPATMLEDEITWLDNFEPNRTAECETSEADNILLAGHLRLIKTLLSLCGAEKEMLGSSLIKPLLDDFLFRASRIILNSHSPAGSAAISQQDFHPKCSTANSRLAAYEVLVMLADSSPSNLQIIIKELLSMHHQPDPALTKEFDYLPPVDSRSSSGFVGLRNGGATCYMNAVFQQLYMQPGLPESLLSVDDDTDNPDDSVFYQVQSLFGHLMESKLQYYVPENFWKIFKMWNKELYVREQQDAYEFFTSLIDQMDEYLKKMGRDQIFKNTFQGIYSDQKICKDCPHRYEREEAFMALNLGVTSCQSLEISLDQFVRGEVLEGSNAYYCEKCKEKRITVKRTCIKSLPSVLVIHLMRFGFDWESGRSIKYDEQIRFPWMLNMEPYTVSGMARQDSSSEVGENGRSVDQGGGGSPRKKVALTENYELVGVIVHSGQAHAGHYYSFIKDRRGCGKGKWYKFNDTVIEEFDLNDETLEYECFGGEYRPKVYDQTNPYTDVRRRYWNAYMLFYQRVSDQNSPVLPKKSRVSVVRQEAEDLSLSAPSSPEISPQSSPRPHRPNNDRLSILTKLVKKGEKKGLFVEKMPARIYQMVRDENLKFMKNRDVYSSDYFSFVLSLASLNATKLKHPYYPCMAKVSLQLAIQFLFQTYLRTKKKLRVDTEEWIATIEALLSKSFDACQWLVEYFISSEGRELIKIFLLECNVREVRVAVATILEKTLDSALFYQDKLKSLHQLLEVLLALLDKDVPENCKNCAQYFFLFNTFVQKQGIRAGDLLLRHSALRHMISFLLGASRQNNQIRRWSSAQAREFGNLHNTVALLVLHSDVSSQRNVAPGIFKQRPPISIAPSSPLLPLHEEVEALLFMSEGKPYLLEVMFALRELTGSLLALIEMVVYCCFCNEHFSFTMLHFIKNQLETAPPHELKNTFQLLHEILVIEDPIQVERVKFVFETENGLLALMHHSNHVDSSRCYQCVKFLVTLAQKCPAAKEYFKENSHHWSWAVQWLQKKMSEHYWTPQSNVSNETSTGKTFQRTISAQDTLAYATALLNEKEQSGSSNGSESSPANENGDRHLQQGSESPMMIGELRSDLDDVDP

Regarding `N#Cc1cnn(-c2ccccc2)c1NC(=O)CCl`, the “log2 ratio of Biotin-Ahx-Ub-VS probe labelling” value is -0.232 in the assay with USP19; 0.00637 with USP22; -0.338 with USP24; -2.88 (active) in the assay with USP25; -2.37 (active) with USP28.
